Screening data from PubChem.
PostGolgi ctrl = inhibits growth of the yeast control strain. efflux-deficient yeast background strain, growth absorbance A615, 16 h. inhibition, % at 10 µM. hit rate 5% among 98,000
CYP2C19 act = increases human CYP2C19 enzyme activity; P33261; recombinant CYP2C19, luciferin-H EGE luminescence; stronger effect = higher value; 0 = fully inhibited enzyme, 1 = untreated enzyme; activation factor at 5 µM; 96,000 tested, under 10 active;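 active means activation factor of at least 2 at 5 µM in the primary screen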;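 further: 0 = wells with 2.5 mM tranylcypromine and 1 = vehicle-only wells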
Target sequence (P33261 whole entry, looked up): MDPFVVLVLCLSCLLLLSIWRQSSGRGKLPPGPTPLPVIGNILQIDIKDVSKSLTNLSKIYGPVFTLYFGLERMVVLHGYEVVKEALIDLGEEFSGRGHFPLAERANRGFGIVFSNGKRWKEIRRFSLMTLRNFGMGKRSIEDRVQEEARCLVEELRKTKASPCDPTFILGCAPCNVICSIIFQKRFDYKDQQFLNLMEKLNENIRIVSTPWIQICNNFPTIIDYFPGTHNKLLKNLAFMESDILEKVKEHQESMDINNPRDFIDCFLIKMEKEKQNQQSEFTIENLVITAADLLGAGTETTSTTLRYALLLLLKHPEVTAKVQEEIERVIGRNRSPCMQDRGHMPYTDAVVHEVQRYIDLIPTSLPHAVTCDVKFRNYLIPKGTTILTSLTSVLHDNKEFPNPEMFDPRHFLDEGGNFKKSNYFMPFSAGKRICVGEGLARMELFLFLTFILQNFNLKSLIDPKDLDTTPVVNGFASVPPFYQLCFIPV
CYP2C19 inh = human CYP2C19 inhibition; inhibition, % at 5 µM; CYP2C19 Supersomes, luciferin-H EGE luminescence, 30 min; hit rate 21% among 96,000;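 active means CYP2C19 inhibition above a set limit at 5 µM in the primary screen, cut at about 50% in these data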;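 further: plate controls were negative control wells for no effect and 2.5 mM tranylcypromine positive control for full effect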
PostGolgi yeast = growth inhibition of a yeast mutant, post-Golgi transport screen; hit rate 0.9% among 98,000; inhibition, % at 10 µM; AID 739; post-Golgi transport phenotypic cell assay;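 further: yeast cells grown in 1536-well plates; yeast grown about 18 h at 30C before absorbance read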
CYP2C9 activ = activators of human CYP2C9 | recombinant CYP2C9, luciferin-H conversion, luminescence; stronger effect = higher value; factor 1 = untreated enzyme, 0 = blocked | activation factor at 5 µM | hit rate 1.4% among 96,000 | AID 1024;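 active means activation factor of 2 or more for CYP2C9 at a 5 µM dose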;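 further: 0 = sulfaphenazole-blocked wells and 1 = vehicle-only wells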
CYP2C9 inh = human CYP2C9 inhibition; P11712; CYP2C9 Supersomes, luciferin-H conversion, luminescence; inhibition, % at 5 µM; hit rate 20% among 96,000; AID 777;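 active means blocking of liver enzyme CYP2C9 beyond about 50% at 5 µM, limit read from the data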
The depositor's hits bear a star; x = no result shown. Shown are actives, neighbours in structure and some others; about 32% of the full set was active somewhere. Unless noted, no stated cut-off is given here; in the data, active means inhibition above about 30%; inactive means the rest.

SMILES | PostGolgi ctrl | CYP2C19 act | CYP2C19 inh | PostGolgi yeast | CYP2C9 activ | CYP2C9 inh
Cc1ccc(C2=[N+]([O-])C(C)(C)CC2)cc1 | 33* | 0.9 | 7 | 2 | 0.9 | 9
c1ccc(C2=Nc3ccccc3NC(c3ccccc3)C2)cc1 (stereo unspecified) | 36* | 0.7 | 25 | -18 | 0.5 | 45
COc1ccc(Cl)cc1C(=O)Nc1ccc(S(=O)(=O)N2CCCC2)cc1 | 3 | 1.2 | -21 | -6 | 0.9 | 10
CC(=O)NC(=O)COC(=O)/C=C/c1c(C)nn(Cc2c(Cl)cccc2Cl)c1Cl | -6 | 0.8 | 18 | -4 | 0.6 | 41
O=C(/C=C/c1cccc(Cl)c1)c1nc2ccccc2[nH]1 | 93* | 0.6 | 44 | 100* | 1 | 1
CCN(CC)S(=O)(=O)c1ccc(C(=O)OCCNC(=O)c2cccnc2)cc1 | 0 | 1 | 3 | -4 | 0.3 | 72*
CCOC(=O)N1CCN(S(=O)(=O)c2cc(OCC(=O)NC3CCCCC3)c(C)cc2Cl)CC1 | 7 | 0.5 | 54* | -3 | 0.4 | 62*
CC(=O)c1cc(C)ccc1OC(=O)CCN1C(=O)C2C3c4ccccc4C(c4ccccc43)C2C1=O (stereo unspecified) | -6 | 0.8 | 23 | -5 | 0.9 | 6
CCCn1c(=O)c2ccccc2n2c(SCc3nnc(-c4ccccc4Br)o3)nnc12 | 16 | 0.3 | 70* | 7 | 0.4 | 58*
Fc1ccc(C(c2nnnn2Cc2cccs2)N2CCN(C3CCCCC3)CC2)cc1 (stereo unspecified) | 3 | 0.1 | 86* | 4 | 0.9 | 9
COC(=O)c1cc(COc2ccc3c(c2)oc(=O)c2ccccc23)c(C)o1 | 4 | 0.5 | 52* | -1 | 0.5 | 49
CCOC(=O)N1CCN(S(=O)(=O)c2cc(Br)cnc2N)CC1 | -8 | 0.1 | 95* | -6 | 0.1 | 94*
O=C(OCc1nc2ccccc2s1)C1CCN(C2=NS(=O)(=O)c3ccccc32)CC1 | 3 | 0.8 | 19 | -1 | 0.8 | 21
O=C1NCCCC1C(=O)N/N=C/c1ccccc1 (stereo unspecified) | 2 | 1.1 | -6 | -1 | 1.1 | -13
COc1ccc(Cl)cc1Nc1nc(NCCO)nc(N2CCCC2)n1 | 16 | 0.4 | 57* | -1 | 0.4 | 59*
Cc1ccc2c(c1)nnn2C1CCN(S(=O)(=O)c2cccc(S(=O)(=O)N(C)C)c2)CC1 | 6 | 0.1 | 86* | 8 | 0.5 | 46
O=C(CN1CCN(c2ccccn2)CC1)Nc1ccc(OCc2ccccc2)cc1 | 26 | 0.9 | 8 | 13 | 0.7 | 31
O=C(OCC(=O)N1CCN(C(=O)c2ccco2)CC1)c1ccccc1OCc1ccc(Cl)cc1 | 42* | 0.6 | 39 | 7 | 0.2 | 77*
CC1Cc2ccccc2N1Cc1nc2scc(-c3cccs3)c2c(=O)[nH]1 (stereo unspecified) | 27 | 0.3 | 75* | -8 | 0 | 95*
Fc1ccc(Cn2c(SCc3ccc(F)c(C(F)(F)F)c3)nnc2C(F)(F)F)cc1 | 21 | 0.4 | 64* | 5 | 0.4 | 56*
O=C(Cn1c(SCC(=O)N2CCCc3ccccc32)nc2ccccc21)N1CCCC1 | 0 | x | x | 6 | x | x
CN(C)c1ccc(N/C=C/C(=O)c2ccc(F)cc2)cc1 | 0 | 0.3 | 69* | -5 | 0.9 | 5
O=C(COc1ccc2ccccc2c1)NNC(=O)Cc1cccc2ccccc12 | -3 | x | x | 4 | x | x
COc1ccc(NS(=O)(=O)c2ccc(NS(=O)(=O)c3ccc(SC)cc3)cc2)c(OC)c1 | -4 | 0.8 | 20 | -1 | 0.2 | 83*
Cc1ccccc1C(=O)NCc1nnc(SCC(=O)N2CCN(c3ccccc3)CC2)n1C | 16 | 0.9 | 12 | 2 | 1 | 1
SMILES | PostGolgi ctrl | CYP2C19 act | CYP2C19 inh | PostGolgi yeast | CYP2C9 activ | CYP2C9 inh
CC1(C)CC(=O)C(/C=N/c2ncccc2C(=O)O)=C(O)C1 | -4 | 1.1 | -9 | 2 | 1 | 2
CCCc1cc(=O)[nH]c(-n2[nH]c3c(c2=O)CCCC3)n1 | 9 | 0.9 | 10 | -5 | 0.8 | 20
COC(=O)c1ccc2c(c1)N(C)C(=O)CS2 | 2 | 0.9 | 11 | -5 | 0.9 | 6
CCN(CC)c1nc(C)nc2c1cnn2CCc1ccccc1 | 16 | 0 | 97* | 2 | 0.9 | 14
CC1CN(c2nc3ccccn3c(=O)c2/C=C(\C#N)S(=O)(=O)c2ccccc2)CC(C)O1 (stereo unspecified) | 1 | 0.2 | 85* | -5 | 0.2 | 84*
Cc1ccc(S(=O)(=O)N2CCCCC2)cc1C(=O)Nc1ncn[nH]1 | 16 | 1 | -2 | 2 | 2* | -97
CCOC(=O)c1c(N)sc2c1CCSC2 | 25 | 0.9 | 11 | 0 | 0.8 | 16
O=C(Nc1ccccc1)/C(=C\c1ccncc1)NC(=O)c1ccccc1 | 7 | 0 | 100* | -9 | 0 | 96*
COc1cccc(NC(=O)C23CCC(C)(C(=O)O2)C3(C)C)c1 (stereo unspecified) | -3 | 1.1 | -9 | 5 | 1 | 0
CC(=O)Nc1ccc(S(=O)(=O)n2cnc3cc(C)c(C)cc32)cc1 | 8 | 0 | 100* | 17 | 0.2 | 78*
Clc1ccccc1OCCn1cnc2ccccc21 | 10 | 0.2 | 80* | 0 | 0.3 | 69*
Cn1c(NCc2ccccc2)cc(=O)n(C)c1=O | 8 | 1.1 | -6 | 0 | 1.1 | -10
CCOC(=O)C1=C(C)NC(C)=C(C(=O)OCC)C1 | 5 | 0.7 | 28 | 7 | 0.9 | 11
CN(C)S(=O)(=O)c1cccc(C(=O)N2CCN(Cc3ccccc3)CC2)c1 | 8 | 0.5 | 53* | 0 | 1 | 4
CCc1nc2ccccc2n1Cc1ccccc1OC | 10 | 0 | 96* | 3 | 0.3 | 65*
COc1cc(OC)c(NC2=NCCCCC2)cc1Cl | 13 | 0.9 | 14 | 1 | 1 | 4
CCOCCCNC(=O)c1ccc2c(c1)OCO2 | -4 | 1.1 | -8 | 6 | 1.1 | -12
CCOc1ccccc1C1CC(=O)NC(SCC)=C1C#N (stereo unspecified) | -5 | 0.6 | 39 | -3 | 0.7 | 26
COC(=O)CC1=C(C(=O)OC)C(c2cccs2)C(C#N)=C(N)O1 (stereo unspecified) | 2 | 0.6 | 41 | 0 | 0.9 | 13
Cc1cc(C)c2[nH]c(=O)c(C(c3nnnn3C3CCCC3)N3CCOCC3)cc2c1 (stereo unspecified) | x | 1.1 | -14 | x | 1.1 | -10
O=C(NC(NC1CCS(=O)(=O)C1)C(=O)c1cccs1)c1ccccc1 (stereo unspecified) | -3 | 0 | 99* | -5 | 0.3 | 69*
C/C(=N\Nc1nccnc1Cl)c1ccc([N+](=O)[O-])cc1 | 16 | 0.9 | 14 | -3 | 0.9 | 10
COc1ccc(Cl)cc1NC(=O)CN(C1CCCCC1)S(C)(=O)=O | 9 | 0 | 99* | -8 | 0.1 | 90*
Cc1ccc(S(=O)(=O)N=Nc2c(O)[nH]c3ccccc23)cc1C | 10 | 1 | 1 | 12 | 0.8 | 17
